The campaign covered roughly 1,400 compounds. About 380 (27%) were called active. The list shows a part of the results. A number with no mark means an inactive call.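 Rule for the calls: active = mean inhibition above 50% across duplicate retests at 10 µM; inactive = the rest.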
Experiment: yeast NALP1 reporter signal suppression – S. cerevisiae, luminescence, single concentration, NALP1 inhibitor project, confirmation (AID 488841);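 note: plate controls were DMSO in galactose medium for no effect and cells in plain SD medium for full effect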
Conditions: S. cerevisiae NALP1/ASC/Caspase-1 reporter, beta-gal luminescence; at 10 µM; stronger effect = higher value

Compound	inhibition
O=C1/C(=C/c2ccccc2)CCCc2ccccc21	57.9% (active)
COc1cccc(NC2=C(Cl)C(=O)OC2OC(=O)c2ccco2)c1 (stereo not drawn)	29.2%
O=C(c1nnsc1S(=O)c1ccc(Cl)cc1)N1CCOCC1 (stereo not drawn)	76.7% (active)
COc1ccc(/C=C2\SC(N3CCc4ccccc4C3)=NC2=O)cc1	69.8% (active)
C=CCCCCc1nc2ccccc2c(=O)n1N	33%
O=C(O)CCCCc1nc2ccccc2s1	14.6%
CCC(C)(C)NCC(=O)Nc1ccc(OC(F)(F)F)cc1	36.4%
CCOC(=O)c1ccc(NC(=O)c2nccnc2C(=O)O)cc1	18.4%
Cc1cc(Cl)c(OCCCCN2CCOCC2)c(Br)c1	40.9%
CN1/C(=C\C(=O)Nc2ccc(Cl)cc2)C(C)(C)c2ccccc21	42.2%
CN(C)CCNC(=O)COc1ccc(Cl)cc1Cl	25.2%
C/C(=N\N1CCN(c2ccc(Cl)cc2)CC1)c1ccco1	23.6%
C=C(C)C1Cc2c(C)nn(-c3ccccn3)c2C1 (stereo not drawn)	2.3%
CCOc1ccc(NC2=C(OC)C(=O)c3ccccc3C2=O)cc1	39.5%
CCOC(=O)c1c(C)[nH]c(C(=O)COC(=O)c2oc3ccccc3c2C)c1C	23.3%
COC(=O)/C=C/C(=O)Nc1cccc(C(F)(F)F)c1	56.3% (active)
CC(C)c1nc2sc3c(=O)[nH]cnc3c2c2c1CCC2	22%
CCc1cc(OCCCCNCc2ccccc2)ccc1Cl	43.2%
Cc1cc(C)cc(NS(=O)(=O)c2ccc(NC(=S)NC(=O)c3ccc(Br)o3)cc2)c1	45.4%
CCCCNC(=O)Nc1cc(C)on1	23.2%
O=C(CN1CCSC1=NCc1ccccc1)c1ccc(Cl)c(Cl)c1	52.2% (active)
Clc1ccc(N2CCN(c3cnc4ccccc4n3)CC2)cc1	37.4%
C=CCOc1ccc2ccccc2c1/C=N/O	52.7% (active)
c1ccc(Nc2ccccn2)cc1	27.3%
CCNC(=S)SCCOc1ccccc1C	57.5% (active)
COc1ccc(-c2[nH]ncc2CN2CCC(OCc3ccccn3)CC2)c(F)c1	23.8%
COCCCNCCOc1ccc(C(C)(C)c2ccccc2)cc1	57.4% (active)
O=C(c1ccc(Br)s1)N1CCN(C/C=C/c2ccccc2)CC1	50.6% (active)
